Measurements published in the supplement of paper PMC7156485.
Where a name gives a salt, the structure may show the parent alone. ± gives the standard deviation of the averaged measurements.

Experiments:
Details in all cases: concentration: 10 µM; 24 h
HCC1569 [1] = assay: cell number relative to DMSO (% of DMSO); higher = more cells (less growth inhibition / toxicity)
In short: (§1)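 In 384-well plates holding 800 HCC1569 or TDF cells per well in RPMI with 10% FBS, compounds were tested at 10 µM for 24 h at 37 °C in triplicate. Fixation used 3.7% formaldehyde. Staining used a rabbit anti-H1.0 antibody with an AlexaFluor 647 secondary, plus DAPI. Each value, H1.0 nuclear intensity or cell number, is a median of replicates shown as percent of the plate control, and HCC1569 values were smoothed for positional effects.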

TDF [2] = assay: as above
In short: as §1

TDF [3] = assay: H1.0 immunofluorescence intensity relative to DMSO (% of DMSO); higher = stronger H1.0 induction, active = 120 or more
In short: as §1

HCC1569 [4] = assay: H1.0 immunofluorescence intensity relative to DMSO (% of DMSO); higher = stronger H1.0 induction, active = 140 or more
In short: as §1
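Throughout, for H1.0 immunofluorescence intensity relative to DMSO: TDF is a line of transformed human dermal fibroblasts of mesenchymal origin.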
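Throughout, for cell number relative to DMSO: TDF denotes transformed human dermal fibroblasts of mesenchymal origin.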

Compound | cell number (HCC1569 [1]) | cell number (TDF [2]) | H1.0 immunofluorescence intensity (TDF [3]) | H1.0 immunofluorescence intensity (HCC1569 [4])
COC1C=COC2(C)Oc3c(C)c(O)c4c(O)c(cc([O-])c4c3C2=O)NC(=O)C(C)=CC=CC(C)C(O)C(C)C(O)C(C)C(OC(C)=O)C1C.[Na+] (stereo not given) | 103 | 101 | 102 (inactive) | 97.5 (inactive)
Nc1sc2c(c1C(=O)c1ccc(Cl)cc1)CCCC2 | 102 | 96.8 | 95 (inactive) | 98.9 (inactive)
COc1cc2c(c(OC)c1OC)-c1c(cc(OC)c(OC)c1OC)C[C@](C)(O)[C@@H](C)C2 | 100 | 108 | 101 (inactive) | 100 (inactive)
CCCCCC(O)C=CC=CC=CC(O)CC=CCCCC(=O)O (stereo not given) | 101 | 100 | 94.8 (inactive) | 107 (inactive)
O=C(CO)N1CCC(c2[nH]nc(-c3ccc(Cl)cc3)c2-c2ccncn2)CC1 | 93.2 | 105 | 91.3 (inactive) | 96 (inactive)
CCCCc1nc(Cl)c(CO)n1Cc1ccc(-c2ccccc2-c2nnn[n-]2)cc1.[K+] [Losartan potassium] | 102 | 90.1 | 98.1 (inactive) | 102 (inactive)
CCC(C(=O)C(C)C(O)C(C)CCc1ccc(C)c(O)c1C(=O)[O-])C1OC(CC)(C2CCC(O)(CC)C(C)O2)CC1C.[Na+] (stereo not given) [Lasalocid A] | 79.3 | 88.5 | 105 (inactive) | 94.6 (inactive)
O=C1c2ccccc2-c2n[nH]c3cccc1c23 [JNK Inhibitor II] | 91.4 | 112 | 90.5 (inactive) | 144 (active)
CS(=O)c1ccc(-c2nc(-c3ccc(F)cc3)c(-c3ccncc3)[nH]2)cc1 (stereo not given) | 92.7 | 107 | 98 (inactive) | 104 (inactive)
CC(C)NCC(O)COc1cccc2[nH]ccc12 (stereo not given) [Pindolol] | 98 ± 3.1 | 94.3 ± 2.5 | 98.8 (inactive) | 110 (inactive)
COc1cc2c(cc1OC)C1C(=O)c3ccc4c(c3OC1CO2)C=CC(C)(C)O4 (stereo not given) [Degeulin] | 72.6 | 76.5 | 106 (inactive) | 121 (inactive)
CC1(C)OC2CC3C4CC(F)C5=CC(=O)C=CC5(C)C4(F)C(O)CC3(C)C2(C(=O)CO)O1 (stereo not given) [Fluocinolone acetonide] | 101 | 96.3 | 88.2 (inactive) | 124 (inactive)
CCN1CCCC1CNC(=O)c1cc(S(N)(=O)=O)ccc1OC (racemic) | 106 | 118 | 98.8 (inactive) | 99.3 (inactive)
CCCCCCCCCCCCCC=CC(O)C(CO)NC(=O)CCCCCCC (stereo not given) [C8 Ceramide] | 102 | 99.5 | 101 (inactive) | 99.8 (inactive)
COC(=O)C1C(O)CCC2CN3CCc4c([nH]c5ccccc45)C3CC21.Cl (stereo not given) [Yohimbine hydrochloride] | 99.8 | 113 | 93.8 (inactive) | 107 (inactive)
NS(=O)(=O)c1ccc(S(=O)(=O)Nc2cccc3c(Cl)c[nH]c23)cc1 [N~1~-(3-chloro-1H-indol-7-yl)-1,4-benzenedisulfonamide] | 95.3 | 103 | 96.2 (inactive) | 107 (inactive)
CCCC1=C(c2ccc(O)cc2)N(c2ccc(O)cc2)NC1=C1C=CC(=O)C=C1 [1,3,5-tris(4-hydroxyphenyl)-4-propyl-1H-pyrazole] | 98.3 | 107 | 92.5 (inactive) | 99.1 (inactive)
CCCCCCCCCCCCCCCCCCCCCCC(=O)O [Tricosanoic acid] | 99.7 | 99.8 | 105 (inactive) | 105 (inactive)
COC1C=COC2(C)Oc3c(C)c(O)c4c(O)c(cc(O)c4c3C2=O)NC(=O)C(C)=CC=CC(C)C(O)C(C)C(O)C(C)C(OC(C)=O)C1C (stereo not given) | 103 | 105 | 97.7 (inactive) | 103 (inactive)
Clc1ccc(C(c2ccccc2Cl)C(Cl)Cl)cc1 (stereo not given) [1-(2-Chlorophenyl)-1-(4-chlorophenyl)-2,2-dichloroethane] | 96.1 | 106 | 98.3 (inactive) | 92.9 (inactive)
NC(N)=S [Thiourea] | 100 | 108 | 92.6 (inactive) | 99.6 (inactive)
CS(=O)(=O)O.O=C1Nc2ccc(-c3cccnc3)cc2C1=Cc1ccc[nH]1 [JAK3 Inhibitor VI] | 73 | 47.7 | 108 (inactive) | 130 (inactive)
O.O.O=c1c(O)c(-c2ccc(O)c(O)c2)oc2cc(O)cc(O)c12 | 90.7 | 89.7 | 101 (inactive) | 116 (inactive)
NC(Cc1ccc(Cl)cc1)C(=O)O (racemic) | 101 | 106 | 88.6 (inactive) | 87.6 (inactive)
CC(C=CC1=C(C)CCCC1(C)C)=CC=CC(C)=CC(=O)O [Retinoic Acid] | 98.1 ± 2.9 | 109 ± 5.1 | 90.8 (inactive) | 121 (inactive)

Compound | cell number (HCC1569 [1]) | cell number (TDF [2]) | H1.0 immunofluorescence intensity (TDF [3]) | H1.0 immunofluorescence intensity (HCC1569 [4])
CCn1c(-c2nonc2N)nc2c(C#CC(C)(C)O)ncc(OCC3CCCNC3)c21 (stereo not given) | 72.9 | 71.5 | 103 (inactive) | 120 (inactive)
c1ccc2c(Oc3nc(Nc4ccc(N5CCOCC5)cc4)c4ncn(C5CCCCC5)c4n3)cccc2c1 | 84.3 | 92.2 | 101 (inactive) | 150 (active)
CCC1(O)CC(OC2CC(N(C)C)C(OC3CC(O)C(OC4CCC(=O)C(C)O4)C(C)O3)C(C)O2)c2c(cc3c(c2O)C(=O)c2c(O)cccc2C3=O)C1C(=O)OC (stereo not given) [Aclarubicin] | 83.2 | 55.5 | 129 (active) | 210 (active)
Cl.NCc1c[nH]c(=S)n1[C@H]1CCc2c(F)cc(F)cc2C1 | 99.6 | 110 | 95.9 (inactive) | 111 (inactive)
O=C(O)CN(CCOCCOCCN(CC(=O)O)CC(=O)O)CC(=O)O | 99.4 | 105 | 90.3 (inactive) | 88.9 (inactive)
O=C(O)c1ccccc1Nc1ccccc1 [N-Phenylanthranilic acid] | 102 | 104 | 100 (inactive) | 97.5 (inactive)
O=C1CC(c2ccc(O)c(O)c2)Oc2cc(OC3OC(CO)C(O)C(O)C3O)cc(O)c21 (stereo not given) [Eriodictyol-7-O-glucoside] | 101 | 94.3 | 97.7 (inactive) | 89.3 (inactive)
COc1cc2ncnc(Nc3ccc(Cl)cc3Cl)c2cc1OC [Ste11 MAPKKK Activation Inhibitor] | 83.8 | 97.5 | 89.8 (inactive) | 130 (inactive)
OCC1NC(CO)C(O)C1O [(2R,5R)-Bis(hydroxymethyl)-(3R,4R)-dihydroxypyrrolidine] | 102 | 101 | 91.3 (inactive) | 84.7 (inactive)
Cl.NC(N)=NC(=O)Cc1c(Cl)cccc1Cl [Guanfacine.HCl] | 101 | 82.4 | 102 (inactive) | 107 (inactive)
CN1Cc2c(N)cccc2C(c2ccccc2)C1.O=C(O)C=CC(=O)O (stereo not given) [Nomifensine maleate] | 102 | 104 | 89 (inactive) | 101 (inactive)
CNC1C(O)C(NC)C2OC3(O)C(=O)CC(C)OC3OC2C1O (stereo not given) [Spectinomycin] | 104 | 98 | 97 (inactive) | 87 (inactive)
c1ccc2c(-c3ccncc3)c[nH]c2c1 [Rho Kinase Inhibitor III, Rockout] | 105 | 106 | 86.9 (inactive) | 118 (inactive)
CC(=O)ONC1=c2ccccc2=NC1=C1C(=O)Nc2cc(Br)ccc21 | 55.8 | 51.1 | 116 (inactive) | 188 (active)
Cl.OC(CCN1CCCCC1)(c1ccccc1)C1CCCCC1 (stereo not given) [Trihexyphenidyl hydrochloride] | 103 | 104 | 94 (inactive) | 75.4 (inactive)
CC(Oc1c(Cl)cccc1Cl)C1=NCCN1.Cl (stereo not given) [Lofexidine.HCl] | 98.9 | 107 | 100 (inactive) | 96.1 (inactive)
CCOc1ccc2ccc(=O)oc2c1 [7-ethoxy-2H-chromen-2-one] | 99.7 | 108 | 93.7 (inactive) | 103 (inactive)
CC(C)(C)C1(O)CCN2CC3c4ccccc4CCc4cccc(c43)C2C1.Cl (racemic) | 105 | 111 | 88.7 (inactive) | 91 (inactive)
O=C(O)CCCC=CCC1C2CCC(O2)C1CNNC(=O)Nc1ccccc1 (stereo not given) | 102 | 103 | 92.8 (inactive) | 99.7 (inactive)
NC(=O)N1C(=O)/C(=C(\O)c2cccs2)c2cc(Cl)ccc21 | 101 | 104 | 94.8 (inactive) | 106 (inactive)
CCCCCCCCCCCCCCCCCCC(=O)O [Nonadecanoic acid] | 96.7 | 102 | 101 (inactive) | 98 (inactive)
O=[N+]([O-])c1cc(S(=O)(=O)Nc2ccc(O)c3ccccc23)ccc1Cl [4-chloro-N-(4-hydroxy-1-naphthyl)-3-nitrobenzenesulfonamide] | 85.3 | 76.6 | 106 (inactive) | 115 (inactive)
N[C@H](CO)C(=O)O [D-Serine] | 104 | 112 | 87.2 (inactive) | 102 (inactive)
CC(C)C1CCC(C(=O)NC(Cc2ccccc2)C(=O)O)CC1 (stereo not given) [Nateglinide] | 105 | 112 | 96.1 (inactive) | 102 (inactive)
CC(C(O)c1ccc(O)cc1)N1CCC(Cc2ccccc2)CC1 (stereo not given) [Ifenprodil tartrate] | 104 | 102 | 94.5 (inactive) | 98.5 (inactive)
